Screening results from PubChem BioAssay.
Most compounds without a hit are left out; they make up all but 12% or so of the library.
AmpC detergent: qHTS Inhibitors of AmpC Beta-Lactamase (assay with detergent). P00811. AmpC hydrolysis of nitrocefin, absorbance 480 nm, 0.01% Triton. Potency, µM (top dose mostly 114 µM), for the others: top-dose activity change, negative = inhibition, hits mostly inhibitors. hit rate 0.041% among 370,000. AID 485294, 2010;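 note: 0% = no-compound wells and -100% = no-enzyme wells; nearly all actives have a fitted effect of over 25% in size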
Target sequence (P00811 whole entry, looked up): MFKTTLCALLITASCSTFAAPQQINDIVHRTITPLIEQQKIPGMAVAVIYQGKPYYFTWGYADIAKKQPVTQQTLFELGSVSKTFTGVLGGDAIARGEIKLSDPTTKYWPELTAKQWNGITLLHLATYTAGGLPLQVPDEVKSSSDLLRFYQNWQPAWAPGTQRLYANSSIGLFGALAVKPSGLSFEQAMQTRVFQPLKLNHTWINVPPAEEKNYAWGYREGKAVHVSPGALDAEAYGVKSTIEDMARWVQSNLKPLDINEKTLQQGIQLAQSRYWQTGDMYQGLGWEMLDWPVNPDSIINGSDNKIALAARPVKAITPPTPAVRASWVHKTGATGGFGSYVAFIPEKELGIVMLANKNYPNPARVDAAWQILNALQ
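20 mM phosphate pH 7.0 + 0.01% (detergent screen) or 0.0001% Triton X-100; 5.3 nM AmpC reagent; cpd preinc 15 min RT; nitrocefin (800 uM stock) to start; A480 q20 s × 4 min; Activity was normalised to no-enzyme and no-compound control wells.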
Pf growth 48h: Primary qHTS for delayed death inhibitors of the malarial parasite plastid, 48 hour incubation | P. falciparum luciferase growth in erythrocytes, 48 h | Potency, µM (titrated, usually from 28.7 µM), for inactives: at the top dose activity change, negative = inhibition, most hits filed as inhibitors | hit rate 5.9% among 310,000; note: % is set by controls: 0 for no effect and ±100 for the full control effect
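Luminescence readout; reporter = integrated firefly luciferase in P. falciparum. RBC culture at 2% hematocrit, 0.1% parasitemia final, 37 C/5% CO2; decreased signal taken as growth inhibition.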
AmpC inh no detg: qHTS Inhibitors of AmpC Beta-Lactamase (assay without detergent); Potency, µM (top dose mostly 57.1 µM), without a hit: top-dose activity change, negative = inhibition, most hits filed as inhibitors; AID 485341, 2010; hit rate 0.52% among 330,000; AmpC nitrocefin hydrolysis, absorbance 480 nm, 0.0001% Triton;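 note: plate controls were no compound for no effect and no enzyme for full effect; nearly all actives have a fitted effect of over 20% in size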
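20 mM phosphate pH 7.0 + 0.01% (detergent screen) or 0.0001% Triton X-100; 5.3 nM AmpC reagent; cpd preinc 15 min RT; nitrocefin (800 uM stock) to start; A480 q20 s × 4 min; Activity was normalised to no-enzyme and no-compound control wells.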
Pf growth 96h: Primary qHTS for delayed death inhibitors of the malarial parasite plastid, 96 hour incubation; P. falciparum luciferase reporter growth, 96 h; hit rate 6.9% among 320,000; Potency, µM (highest dose often 28.7 µM), inactives show top-dose activity change, negative = inhibition, most hits filed as inhibitors; note: % is set by controls: 0 for no effect and ±100 for the full control effect
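Cell-based qHTS: luciferase-tagged P. falciparum in erythrocytes (2% hematocrit, 0.05% parasitemia final) incubated with compounds for 96 hours, 37 C, 5% CO2; luciferase detection reagent then added and luminescence measured.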
SARS PLP yeast: qHTS of Yeast-based Assay for SARS-CoV PLP; AID 485353, 2010; S. cerevisiae expressing SARS-CoV PLpro, growth rescue; hit rate 0.19% among 330,000; Potency, µM (top dose mostly 32.9 µM), inactives show top-dose activity, positive = growth rescue, actives largely listed as activators; calls by dose curve; note: 0% is about no effect; nearly all actives have a fitted effect of over 55% in size
Sm TGR inh: qHTS Assay for the Inhibitors of Schistosoma Mansoni Peroxiredoxins | Schistosoma mansoni thioredoxin glutathione reductase (TGR), Q962Y6 | purified TGR, DTNB reduction, TNB absorbance 405 nm | Potency, µM (titrated, usually from 114 µM), inactives show at the highest dose activity change, negative = inhibition, most hits filed as inhibitors | hit rate 3% among 360,000; note: % is set by controls: 0 for no effect and ±100 for the full control effect; nearly all actives have a fitted effect of over 60% in size
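Kinetic colorimetric format: TGR-catalysed, NADPH-driven DTNB reduction monitored via TNB absorbance. Enzyme dispensed at 20 nM; compound exposure 15 min at room temperature before reaction start.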
Active calls of the source: *; ? = inconclusive; . = not tested or not shown; [ ] = dose if it differs, or a comment. Unless noted, calls come from the whole dose curve; as a rule, active = well fitted curve in the direction sought with a large enough effect; inconclusive = small, poorly fitted or top-dose-only effect, or another doubt; inactive = no such curve, though single readings can be large; an effect the other way counts as inactive or inconclusive. Potency is the fitted concentration of half-maximal effect.

SMILES | AmpC detergent | Pf growth 48h | AmpC inh no detg | Pf growth 96h | SARS PLP yeast | Sm TGR inh
CC1=C(C(=O)Nc2ccccc2)C(c2cccc(Cl)c2)n2nc(SCC(=O)c3ccc(C)cc3)nc2N1 (configuration not stated) | -0.7% | . | . | . | . | 0.8%
O=C(N/N=C/c1cccc(Br)c1)c1ccc(Br)cc1 | -16.0% | -4.2% | -15.4% | 37.2% | -1.7% | 0.7%
CCOc1ccccc1N(C(=O)CNS(=O)(=O)c1ccccc1)C(CC)C(=O)NCc1ccco1 (configuration not stated) | -11.6% | . | -0.6% | 7.38µM* | -0.2% | ?
Cc1nc(Cl)cc(N/N=C/c2ccc(O)cc2)n1 | 4.8% | 11.3% | -23.3% | -20.2% | -4.1% | 0.9%
CC(=O)Nc1cn(-c2ccccc2)nc1-c1ccccc1 | -2.4% | 6.7% | -12.7% | 67.8% | 0.2% | 6.2%
O=c1cc(O)c(-c2ccc(Cl)c(Cl)c2)c(Cl)[nH]1 | 6.4% | -0.9% | -22.3% | 0.1% | 2.6% | -0.2%
Cc1cc(=O)n2[nH]c(-c3ccsc3-n3c(C)ccc3C)cc2n1 | -8.0% | 73.3% | -8.1% | 6.57µM* | 1.9% | 20µM*
COc1ccc(-n2cnc3c(cnn3CCC#N)c2=N)cc1 | -11.2% | . | -11.4% | 15.8% | -4.1% | 3.1%[11.4 µM]
Oc1ccc(NCc2ccc(OCc3ccccc3)cc2)cc1 | -1.8% | 1.2%[0.00184 µM] | -34.6% | 2.8% | -4.3% | 7.08µM*
Cc1ccc(-n2c(=O)c3c(cnn3C)n(Cc3ccccc3F)c2=O)cc1 | -5.3% | . | . | . | . | 2.6%
COc1ccc(NC(=O)c2cc(-c3cc(C)c(C)cc3O)n[nH]2)c(OC)c1 | -2.1% | 1.4%[0.00184 µM] | -34.5% | ? | -0.4% | 1.8%
O=c1oc(/C=C/c2ccc([N+](=O)[O-])s2)nc2ccccc12 | -2.1% | ? | -31.6% | 0.0828µM* | -5.9% | -18.8%
O=C1NC(c2ccccc2)C(C(=O)c2cccs2)C(O)(C(F)(F)F)N1 (configuration not stated) | ? | -5.2% | -17.5% | -11.8% | -14.8% | 31.6µM*
CC(NC(=O)CCl)c1ccc(Cl)c(Cl)c1 (configuration not stated) | ? | . | -10.9% | 3.7µM* | -3.3% | 15.8µM*
Cc1ccc(C=C2C(=O)c3ccccc3C2=O)s1 | -2.3% | . | -16.8% | 11.7µM* | -28.4% | -0.2%
Cc1c(NC(=O)c2ccc(CN3CCc4ccccc4C3)cc2)c(=O)n(-c2ccccc2)n1C | -18.8% | ? | -3.3% | ? | 2.8% | -2.5%
O=C(CSc1nnc(-c2ccc(Cl)cc2)n1Cc1ccco1)Nc1ccc2c(c1)OCCO2 | -17.3% | ? | -31.2% | ? | 10.1% | 25.1µM*
OC(CNCc1ccc(Cl)cc1)(c1ccccc1)c1ccc(F)cc1 (configuration not stated) | 3.9% | 13.1µM* | 0.5% | ? | 0.4% | 11.7%
CC(CNS(=O)(=O)c1ccc2c(c1)CC(=O)N2C)c1ccccc1 (configuration not stated) | -7.1% | 9.28µM* | -10.9% | 10.4µM* | 24.0% | 0.5%
Cc1cc(NC(=O)C(C)SCC(=O)Nc2cc(C(F)(F)F)ccc2N2CCOCC2)no1 (configuration not stated) | -12.1% | -7.9% | 13.3% | ? | 1.5% | 7.4%
O=S(=O)(Nc1cccc(-c2nc3cccnc3s2)c1)c1ccc2c(c1)OCCO2 | ? | 1.7% | 3.16µM* | 17.4% | -4.7% | -1.8%
O=C(CCl)Nc1ccc(N=Nc2ccccc2)cc1 | 3.8% | 4.65µM* | -24.7% | ? | -74.4% | 39.8µM*
O=C(N/N=C/c1cc(Cl)c(O)c(Cl)c1)c1cc2c(ccc3ccccc32)o1 | -11.0% | 11.7µM* | ? | ? | -17.2% | 2.3%
CC1CCN(S(=O)(=O)c2ccc(C(=O)Nc3nnc(-c4ccco4)o3)cc2)CC1 | -4.1% | ? | -31.8% | 14.7µM* | -3.0% | 0.0%
